Molecules are shown by their SMILES. The panel holds about 83,000 compounds, 20% with a hit somewhere; the sample as a whole holds those more often.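 A percent growth of 40 corresponds to 60% growth inhibition; 0 means no net growth; -100 means all cells died. Active threshold: below 10.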 Unmarked numbers belong to inactive results. Active and inactive are the calls of the source.

The test system of the first assay is HOP-62 NSCLC. The experiment in a line: NCI-60 one-dose screen, 48 h (100 = growth as untreated, 0 = no growth, -100 = all killed). The settings on record: 10 µM.
Consider `CCOC(=O)c1cc(-c2ccccc2)nc(N)n1`, for which the growth is 96.1%.
As for `COc1cc(C)c2sc3ccccc3c(=O)c2c1NCCN(C)C`, the growth is 67.7%.
On the same count and under the same terms, with `C/C=C\COc1cc(C)c(Cl)cc1Cl` the figure was 109%; with `NC(N)=NS(=O)(=O)c1ccc(Nc2ccc3nnc(-c4ccncc4)n3n2)cc1`, 110%; with `COc1ccc(C2C=C(c3ccc(Cl)c(Cl)c3)N=C3SC(C)=CN32)cc1` (stereo unspecified), 99.5%.
On the same count and under the same terms, with `CC(=O)OC1Oc2ccccc2-c2oc(=O)c(-c3ccc(F)cc3)cc21` (stereo unspecified) the figure was 101%; with `CS(=O)(=O)Nc1ccc(Nc2c3ccccc3nc3cc(Cl)ccc23)cc1`, 25%; with `COc1cc2nc(Sc3sc(N)nc3C)n(-c3ccc(Oc4ccccc4)cc3)c(=O)c2cc1OC`, 110%.
Still for that read-out and setting: as for `CCOC(=O)c1sc(NC(=O)c2cc(OC)c(OC)c(OC)c2)nc1C`, the figure is 116%; as for `O=C(Nc1ccc(OCc2nnc(-c3ccccc3)o2)c(F)c1)Nc1ccc(Cl)c(Cl)c1`, 76.6%.
As for `COc1ccc(/C=C2\SC(=S)N(CCCN3CCOCC3)C2=O)c(OC)c1`, the growth is 125%.
The same measure, in the same setting: as for `CCSc1nc2c([nH]1)c(=O)n(C)c(=S)n2C`, the figure is 98%; as for `CCNC(=S)NN`, 76.2%; as for `COc1ccc(-c2ccc(-c3ccc(C(=N)N)c(F)c3)s2)cc1`, -75.7% (active).
Still for that read-out and setting: with `O=C(c1ccc(Cl)cc1)c1no[n+]([O-])c1C(=O)c1ccc(Cl)cc1` the figure was 104%.
Regarding `COc1cccc2c1O/C(=C\c1ccc([N+](=O)[O-])s1)C2=O`, the growth was 92.4%.
Regarding `NCCNc1ccc2cc(-c3nc4ccccc4[nH]3)c(=O)oc2c1`, the growth was 94.7%.
On to `Fc1ccc(Nc2ccnc(N3CCN(c4ccnc5cc(Cl)ccc45)CC3)n2)cc1`, for which the growth was 62.8%.
As to `Clc1cc(Cl)c(Cl)c(-c2nc(-c3cccnc3)cs2)c1`, the growth was 114%.
Same read-out and setting: as for `CCCc1c(CC)c(=N)c2ccccc2n1C`, the figure is 68.2%.
Same read-out and setting: as for `N#CN1CC[C@H](C(=O)Nc2ncc(-c3ccccc3)s2)C1`, the figure is -3.88% (active); as for `C[N+]1=C(/C=C/c2ccc(I)cc2)C(C)(C)c2ccccc21`, 108%; as for `Clc1cc(Cl)c(OCCCCCCN2CCNCC2)c(Cl)c1`, 77.6%.
Consider `COCCOC(=O)NC(=O)Nc1ccc(C(=O)c2ccc(Cl)cc2)cc1`, for which the growth is 28.5%.
`CCCCCCCCCCSC(=N)N` (tested in a mixture with another compound): the growth was 77.3%.
As to `COc1cc(-c2nc3ccccc3[nH]2)ccc1OCc1nnc(-c2ccc(Br)cc2)o1`, the growth was 106%.
The same measure, in the same setting: with `O=S(=O)(NCCO)c1ccc(OCCOc2ccc(S(=O)(=O)NCCO)cc2)cc1` the figure was 90.7%; with `Cc1ccc([P+](Cc2ccccc2)(c2ccccc2)c2ccccc2)cc1`, 23.7%; with `O=C(Nc1cccc(Cl)c1)OCC(COC(=O)Nc1cccc(Cl)c1)(COC(=O)Nc1cccc(Cl)c1)[N+](=O)[O-]`, 41.8%.
The same measure, in the same setting: as for `COc1ccc(Cn2cc3c(c2-c2cc(OC)c(OC)c(OC)c2)CCc2cnoc2-3)cc1N`, the figure is 47.4%.
Take `COc1ccc(-c2nnc(SCC(=O)c3ccccc3)o2)cc1`: the growth is 84.5%.
The same measure, in the same setting: as for `Cc1ccc([P+](Cc2ccc([N+](=O)[O-])cc2)(c2ccc(C)cc2)c2ccc(C)cc2)cc1`, the figure is 70.8%; as for `Cc1cc(Cl)ccc1Nc1nc(C(F)(F)F)ccc1C(=O)N/N=C/c1ccccc1Cl`, -6.31% (active).
On the same count and under the same terms, with `O=C(OCc1ncc(-c2ccc(C(F)(F)F)cc2)c(NC2CCCCCC2)n1)c1c(F)c(F)c(F)c(F)c1F` the figure was 83.5%; with `O=C1CC(c2cccc(-c3cccnc3)c2)=Nc2ccc(Br)cc2N1`, 19.7%.
On the same count and under the same terms, with `c1ccc(OCCC[P+](c2ccccc2)(c2ccccc2)c2ccccc2)cc1` the figure was 22%; with `COCCNCC(O)Cn1c2ccc(Cl)cc2c2cc(Cl)ccc21` (stereo unspecified), 17%; with `Nc1cc2c(cc1Cl)-c1ccc(Cl)cc1C2=O`, 90.2%.

The next assay has as its system NCI-H460 lung. Described as above. Particulars: 10 µM.
For `CCOC(=O)c1cc(-c2ccccc2)nc(N)n1`, the growth was 104%.
Still for that read-out and setting: as for `COc1cc(C)c2sc3ccccc3c(=O)c2c1NCCN(C)C`, the figure is 22.2%; as for `C/C=C\COc1cc(C)c(Cl)cc1Cl`, 103%; as for `NC(N)=NS(=O)(=O)c1ccc(Nc2ccc3nnc(-c4ccncc4)n3n2)cc1`, 98.3%.
Consider `COc1ccc(C2C=C(c3ccc(Cl)c(Cl)c3)N=C3SC(C)=CN32)cc1` (stereo unspecified), for which the growth was 101%.
For the compound `CC(=O)OC1Oc2ccccc2-c2oc(=O)c(-c3ccc(F)cc3)cc21` (stereo unspecified), the growth is 94.4%.
Same read-out and setting: with `CS(=O)(=O)Nc1ccc(Nc2c3ccccc3nc3cc(Cl)ccc23)cc1` the figure was 8.44% (active); with `COc1cc2nc(Sc3sc(N)nc3C)n(-c3ccc(Oc4ccccc4)cc3)c(=O)c2cc1OC`, 99.5%; with `CCOC(=O)c1sc(NC(=O)c2cc(OC)c(OC)c(OC)c2)nc1C`, 108%.
On the same count and under the same terms, with `O=C(Nc1ccc(OCc2nnc(-c3ccccc3)o2)c(F)c1)Nc1ccc(Cl)c(Cl)c1` the figure was 36.6%; with `COc1ccc(/C=C2\SC(=S)N(CCCN3CCOCC3)C2=O)c(OC)c1`, 105%.
Same read-out and setting: as for `CCSc1nc2c([nH]1)c(=O)n(C)c(=S)n2C`, the figure is 107%.
For the compound `CCNC(=S)NN`, the growth was 95.6%.
On the same count and under the same terms, as for `COc1ccc(-c2ccc(-c3ccc(C(=N)N)c(F)c3)s2)cc1`, the figure is -84.2% (active).
`O=C(c1ccc(Cl)cc1)c1no[n+]([O-])c1C(=O)c1ccc(Cl)cc1`: the growth is 108%.
For `COc1cccc2c1O/C(=C\c1ccc([N+](=O)[O-])s1)C2=O`, the growth was 70.9%.
On to `NCCNc1ccc2cc(-c3nc4ccccc4[nH]3)c(=O)oc2c1`, for which the growth is 98.9%.
For the compound `Fc1ccc(Nc2ccnc(N3CCN(c4ccnc5cc(Cl)ccc45)CC3)n2)cc1`, the growth was 38%.
Consider `Clc1cc(Cl)c(Cl)c(-c2nc(-c3cccnc3)cs2)c1`, for which the growth was 92.2%.
The same measure, in the same setting: with `CCCc1c(CC)c(=N)c2ccccc2n1C` the figure was 65.9%; with `N#CN1CC[C@H](C(=O)Nc2ncc(-c3ccccc3)s2)C1`, 2.02% (active).
The same measure, in the same setting: with `C[N+]1=C(/C=C/c2ccc(I)cc2)C(C)(C)c2ccccc21` the figure was 103%.
The same measure, in the same setting: as for `Clc1cc(Cl)c(OCCCCCCN2CCNCC2)c(Cl)c1`, the figure is -39.8% (active); as for `COCCOC(=O)NC(=O)Nc1ccc(C(=O)c2ccc(Cl)cc2)cc1`, 23.3%.
For `CCCCCCCCCCSC(=N)N` (tested in a mixture with another compound), the growth is 52.5%.
Still for that read-out and setting: with `COc1cc(-c2nc3ccccc3[nH]2)ccc1OCc1nnc(-c2ccc(Br)cc2)o1` the figure was 82.2%; with `O=S(=O)(NCCO)c1ccc(OCCOc2ccc(S(=O)(=O)NCCO)cc2)cc1`, 111%; with `Cc1ccc([P+](Cc2ccccc2)(c2ccccc2)c2ccccc2)cc1`, 12.4%.
Still for that read-out and setting: with `O=C(Nc1cccc(Cl)c1)OCC(COC(=O)Nc1cccc(Cl)c1)(COC(=O)Nc1cccc(Cl)c1)[N+](=O)[O-]` the figure was 17.9%; with `COc1ccc(Cn2cc3c(c2-c2cc(OC)c(OC)c(OC)c2)CCc2cnoc2-3)cc1N`, -9.29% (active); with `COc1ccc(-c2nnc(SCC(=O)c3ccccc3)o2)cc1`, 105%.
Regarding `Cc1ccc([P+](Cc2ccc([N+](=O)[O-])cc2)(c2ccc(C)cc2)c2ccc(C)cc2)cc1`, the growth is 60.5%.
Still for that read-out and setting: with `Cc1cc(Cl)ccc1Nc1nc(C(F)(F)F)ccc1C(=O)N/N=C/c1ccccc1Cl` the figure was 5.74% (active).
Still for that read-out and setting: with `O=C(OCc1ncc(-c2ccc(C(F)(F)F)cc2)c(NC2CCCCCC2)n1)c1c(F)c(F)c(F)c(F)c1F` the figure was 63.5%; with `O=C1CC(c2cccc(-c3cccnc3)c2)=Nc2ccc(Br)cc2N1`, 24.3%.
For `c1ccc(OCCC[P+](c2ccccc2)(c2ccccc2)c2ccccc2)cc1`, the growth is 12.5%.
Still for that read-out and setting: as for `COCCNCC(O)Cn1c2ccc(Cl)cc2c2cc(Cl)ccc21` (stereo unspecified), the figure is 5.55% (active); as for `Nc1cc2c(cc1Cl)-c1ccc(Cl)cc1C2=O`, 96.6%.
